Our source for the inhibition values is PubChem BioAssay.

The structures appear in SMILES notation. A number with no mark means an inactive call. The source made the active and inactive calls. Cut-off read from the data, not from the text of the source, unless noted: active = inhibition above about 36%; inactive = the rest.

In assay [1] the test system is transactivating tegument protein VP16 (Human herpesvirus 1). Kind of assay: compounds suppressing VP16-driven luciferase signal – cell-based, luminescence, single concentration, counter-screen for SRC2 inhibitor project (AID 652007). The note with it: cell-based VP16 transactivation luciferase reporter, at 8.9 µM, active compounds read high. In general terms: A counterscreen serves to expose hits that act by an unwanted route or on another target.

Assay [2] addresses Nuclear receptor coactivator 2 (Homo sapiens) (UniProt Q15596). Kind of assay: inhibition of GAL4-SRC2 driven luciferase expression – cell-based, luminescence, HEK293, triplicate, confirmation (AID 652008;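 active = mean inhibition above 46.5%, the solvent-only control mean plus 3 SD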;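 note: 0% = DMSO-treated cells and 100% = Gossypol at 36 µM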). The note with it: HEK293 GAL4-SRC2 luciferase reporter, at 8.9 µM, active compounds read high.

Sequence of Nuclear receptor coactivator 2 (Homo sapiens) (Q15596 whole entry, looked up, the tested form may be a part): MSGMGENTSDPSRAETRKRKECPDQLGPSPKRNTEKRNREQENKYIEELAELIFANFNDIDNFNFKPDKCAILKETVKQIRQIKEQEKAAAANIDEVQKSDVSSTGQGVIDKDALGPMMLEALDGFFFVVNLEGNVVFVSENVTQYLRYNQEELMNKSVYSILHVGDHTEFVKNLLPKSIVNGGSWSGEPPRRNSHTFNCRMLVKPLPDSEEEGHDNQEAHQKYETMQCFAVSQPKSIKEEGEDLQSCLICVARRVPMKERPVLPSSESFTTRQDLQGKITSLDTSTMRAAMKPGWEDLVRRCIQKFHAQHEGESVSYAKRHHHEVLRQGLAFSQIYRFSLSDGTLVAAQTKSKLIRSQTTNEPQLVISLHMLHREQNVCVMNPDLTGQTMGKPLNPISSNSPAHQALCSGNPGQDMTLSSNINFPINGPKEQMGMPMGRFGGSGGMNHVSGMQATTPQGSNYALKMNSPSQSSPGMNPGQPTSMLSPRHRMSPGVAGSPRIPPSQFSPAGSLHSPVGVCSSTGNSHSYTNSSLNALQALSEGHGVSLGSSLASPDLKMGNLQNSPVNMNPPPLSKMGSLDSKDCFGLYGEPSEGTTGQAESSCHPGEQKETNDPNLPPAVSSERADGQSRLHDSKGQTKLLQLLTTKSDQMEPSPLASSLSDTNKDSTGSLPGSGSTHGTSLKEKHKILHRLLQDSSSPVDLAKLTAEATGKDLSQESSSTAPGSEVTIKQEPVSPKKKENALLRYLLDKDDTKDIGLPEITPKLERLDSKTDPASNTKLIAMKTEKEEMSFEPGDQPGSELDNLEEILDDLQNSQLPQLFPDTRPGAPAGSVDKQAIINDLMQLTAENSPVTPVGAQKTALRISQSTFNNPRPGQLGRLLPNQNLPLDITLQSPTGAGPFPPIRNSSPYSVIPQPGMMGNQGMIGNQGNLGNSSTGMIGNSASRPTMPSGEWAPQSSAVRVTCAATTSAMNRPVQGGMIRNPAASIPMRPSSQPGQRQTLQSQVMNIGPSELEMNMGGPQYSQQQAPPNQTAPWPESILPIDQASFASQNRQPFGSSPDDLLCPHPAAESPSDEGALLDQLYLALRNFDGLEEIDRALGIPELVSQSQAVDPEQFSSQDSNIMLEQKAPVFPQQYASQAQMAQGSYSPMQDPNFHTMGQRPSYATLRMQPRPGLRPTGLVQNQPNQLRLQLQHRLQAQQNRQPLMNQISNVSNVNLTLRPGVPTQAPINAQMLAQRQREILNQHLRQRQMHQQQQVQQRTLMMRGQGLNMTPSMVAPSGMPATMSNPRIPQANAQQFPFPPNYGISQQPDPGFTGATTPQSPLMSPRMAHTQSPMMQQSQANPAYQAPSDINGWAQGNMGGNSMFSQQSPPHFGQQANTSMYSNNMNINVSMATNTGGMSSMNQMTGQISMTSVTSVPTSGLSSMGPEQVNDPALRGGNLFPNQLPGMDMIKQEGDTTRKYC

For orientation: inhibition means the drop in the measured response relative to a control, in per cent. Consider `COC(=O)C1CN(Cc2ccccc2)CCS(=O)(=O)N1Cc1cn(Cc2ccc(Cl)cc2)nn1` (centres undefined), for which the inhibition in assay [1] was -13.7%; in assay [2] it was -3.09%.
`O=C(Nc1ccc(NC(=O)c2ccco2)cc1)c1ccc2c(c1)OCCO2`: the results for the inhibition in assay [1] and in assay [2] were -30.2% and 12.1%, respectively.
For `COC(=O)c1nn(-c2ccc3c(c2)CCN3C(C)=O)cc1O`, in that order: -21.8% and 43.5%.
For `O=S(=O)(c1ccc(NC(=S)NCc2ccncc2)cc1)N1CCCCC1`, in that order: 15.6% and 0.63%.
In the case of `CC(C(=O)NC(C)(C)C)N(C(=O)CS(=O)CC(=O)Nc1ccc(F)cc1)c1ccccc1F` (centres undefined), the inhibition is 2.18% in assay [1] and -14.3% in assay [2].
For `Cc1ccc(NC(=O)C2(C)CCN2C(=O)CC(c2ccccc2)c2ccccc2)cc1` (centres undefined), in that order: -6.43% and -7.67%.
For `COC(=O)COc1ccc(-c2nccc(-c3ccccn3)n2)cc1`, in that order: 16.9% and 73.4% (active).
For `NS(=O)(=O)c1ccc(NC(=O)COc2ccc(C(=O)c3ccc(F)cc3)cc2)cc1` the same measures were -1.97% and -2.94%.
With `Cc1ccc2sc(N(CCCN(C)C)C(=O)CN3C(=O)c4ccccc4C3=O)nc2c1C`, the figures for the inhibition in assay [1] and in assay [2] were -2.35% and 3.74%, respectively.
For `COc1cc(SC)ccc1C(=O)Nc1ncc(C)s1` the same measures were 10.3% and 24%.
For `CC(=O)N(CCc1ccccc1)c1ccc2c(c1)C1CC2CCN1C(=O)OCc1ccccc1` (centres undefined), in that order: 17% and 18.6%.
For `NC(=O)c1cc(C(=O)c2ccc(Cl)cc2Cl)c[nH]1`, in that order: -19.8% and 14.3%.
